# Data published in PubChem BioAssay AID1645886 (National Center for Advancing Translational Sciences (NCATS), 2021).
# The whole screen tested about 16,000 compounds, of which about 260 (1.6%) were called active. Not shown: some 14% with an inconclusive outcome. This is one part of a sample in which actives are shown more often than they occur. Unmarked numbers belong to inactive results. The call rests on the fitted dose curve; in most records, active means well fitted inhibition curve with a large enough effect; inconclusive means small, poorly fitted or top-dose-only effect; inactive means no such curve, though single readings can be large or run the other way.
# Biological target: Rap guanine nucleotide exchange factor 4 (Homo sapiens) (UniProt Q8WZA2)
# Sequence (Q8WZA2 whole entry, looked up): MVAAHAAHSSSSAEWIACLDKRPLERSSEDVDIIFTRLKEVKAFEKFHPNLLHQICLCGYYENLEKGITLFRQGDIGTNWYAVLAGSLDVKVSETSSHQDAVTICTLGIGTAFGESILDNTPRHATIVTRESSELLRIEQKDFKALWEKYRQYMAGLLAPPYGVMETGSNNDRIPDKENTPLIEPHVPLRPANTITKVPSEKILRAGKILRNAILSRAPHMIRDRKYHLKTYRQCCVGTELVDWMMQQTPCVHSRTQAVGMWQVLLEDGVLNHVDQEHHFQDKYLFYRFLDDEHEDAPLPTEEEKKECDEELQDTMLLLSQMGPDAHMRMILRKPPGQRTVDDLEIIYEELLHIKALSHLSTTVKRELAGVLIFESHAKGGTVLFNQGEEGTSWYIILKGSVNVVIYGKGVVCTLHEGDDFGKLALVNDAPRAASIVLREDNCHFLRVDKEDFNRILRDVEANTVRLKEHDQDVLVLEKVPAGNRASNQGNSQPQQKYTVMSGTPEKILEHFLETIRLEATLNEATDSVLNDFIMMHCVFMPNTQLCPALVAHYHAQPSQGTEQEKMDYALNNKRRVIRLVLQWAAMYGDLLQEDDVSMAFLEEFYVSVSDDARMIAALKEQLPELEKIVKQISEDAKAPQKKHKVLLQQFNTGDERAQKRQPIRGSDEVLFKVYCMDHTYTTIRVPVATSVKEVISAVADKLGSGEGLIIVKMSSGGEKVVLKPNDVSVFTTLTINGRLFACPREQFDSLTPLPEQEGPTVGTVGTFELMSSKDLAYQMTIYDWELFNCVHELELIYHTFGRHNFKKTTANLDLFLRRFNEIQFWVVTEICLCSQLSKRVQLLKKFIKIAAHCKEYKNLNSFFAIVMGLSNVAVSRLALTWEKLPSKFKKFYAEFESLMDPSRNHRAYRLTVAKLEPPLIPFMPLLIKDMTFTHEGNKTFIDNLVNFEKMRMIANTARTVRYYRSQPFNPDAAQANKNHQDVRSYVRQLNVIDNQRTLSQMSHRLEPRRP
# Test: Validation qHTS for antagonist of cAMP-regulated guanine nucleotide exchange factor 4 (EPAC2); further: nearly all actives have a fitted effect of over 40% in size
# Conditions: EPAC2 Rap1B BODIPY-GDP exchange, fluorescence; series mostly up to 112 µM; activity, negative = inhibition: at the top concentration
# Source text: Principle Investigator: Xiaodong Cheng Ph.D. The University of Texas Medical Branch, […], TX MLPCN Grant: NS066510 In multi-cellular eukaryotic organisms, the effects of cAMP are transduced by two ubiquitously-expressed intracellular cAMP receptors, the classic protein kinase A/cAMP-dependent protein kinase (PKA/cAPK) and the more recently discovered exchange protein directly activated by cAMP/cAMP-regulated guanine nucleotide exchange factor (EPAC/cAMP-GEF). Both PKA and EPAC are ubiquitously expressed in all tissues, and an increase in intracellular cAMP levels will lead to the activation of both PKA and EPAC. Therefore, careful dissections of the individual role and relative contribution of EPAC and PKA within the overall cAMP signaling in various model systems are critical for further elucidating the mechanism of cAMP signaling. To date no EPAC-specific antagonists and agonist, as well as isoform-specific agonists have been reported, and developing EPAC-specific pharmacological probes to determine the physiological functions that EPAC play in the overall cAMP-mediated signaling remains a major challenge within the research field. Furthermore, identified regulators of EPAC may lead to new mechanism-based therapeutic strategies specifically targeting the EPAC / cAMP-signaling components as EPAC has been implicated to play important roles in major human pathological conditions such as diabetes, heart disease, and cancer. This qHTS will be used to screen the Molecular Libraries Small Molecule Repository (MLSMR) as a concentration-titration series using the NCGC unique quantitative screening (qHTS) platform to find activators for EPAC1. In addition, this assay will also be used as a counterscreen for the EPAC2 qHTS. This fluorescent based assay is developed and validated for EPAC1 that measures exchange using EPAC effector Rap1 complex with BODIPY-GDP, a GDP analog with a tethered fluorophores. Activators are identified by monitoring the change in fluorescence signal as the exchanged free BODIPY-GDP has a reduced fluorescence compared to Rap1-bound BODIPY-GDP. Increase in signal (activation) is the desired outcome for the EPAC1 agonist while no activity in this assay is desired for the EPAC2 agonist counterscreen. Reference: [1] de Rooij, J., Zwartkruis, F. J., Verheijen, M. H., Cool, R. H., Nijman, S. M., Wittinghofer, A., and Bos, J.L. (1998) Nature 396, 474-477.
# Briefly, three uL of reagents (100 nM EPAC2, 250 nM RAP1B-BODIPY-GDP, 50 uM GDP) were dispensed into a 1536-well Greiner black solid-bottom medium binding assay plate. Controls and test compounds (23 nL) were transferred to the plate via a Kalypsys pin tool equipped with a 1536-pin array. The plates were centrifuged at 1,000 rpm for 15 seconds followed by 5 minute incubation at room temperature. The assay plates were read at 5 minute intervals for 30 minutes in the ViewLux plate reader using 480nm excitation and 540nm emission filters. The results were normalized to the agonist positive control of 6.5 mM cAMP.
# Potency means the concentration at half of the fitted maximal effect.
SMILES,"activity, negative = inhibition [%]",Potency
CCOc1ccc2nc(N3CCCN(CCCn4cccn4)CC3)nc(C)c2c1,-5.1,–
COc1ncc2nc(-c3ccc(Cl)cc3)c(=O)n(-c3ccccc3)c2n1,–,inactive
COc1ccccc1CNc1ncnc2ccc(-c3ccc4c(c3)OCO4)cc12,-17.6,–
CC(=O)O[C@H]1CC[C@@]2(C)C(=CC[C@@H]3[C@@H]2CC[C@]2(C)C(c4cccnc4)=CC[C@@H]32)C1,-10.2,–
CCS(=O)(=O)N(C)[C@@H]1c2cc(C#N)ccc2OC(C)(C)[C@H]1O,-18.9,–
Cc1nnc(C(=O)NC(C)(C)c2nc(C(=O)NCc3ccc(F)cc3)c(O)c(=O)n2C)o1,13.2,–
COc1ccc2c(=O)cc(-c3ccccc3)oc2c1O,-30.4,–
COc1ccc2c(c1)CCc1cnc(-n3ncc(C(=O)NCc4cccnc4)c3C3CC3)nc1-2,6.6,–
CC(=O)O[C@]1(C(C)=O)CC[C@H]2[C@@H]3CCC4=CC(=O)CC[C@]4(C)[C@@]3(F)[C@@H](O)C[C@@]21C,-8.39,–
COCC1CCCN(Cc2ccc3c(c2)CN(C(=O)c2ccnn2C)CCO3)C1 (stereo not drawn),-1.55,–
Cc1cc(C)cc(CN2CCc3nnc(C(NS(C)(=O)=O)C(C)C)n3CC2)c1 (stereo not drawn),-17.4,–
CC(C)[C@@H]1NC(=O)[C@H](Cc2ccccc2)NC(=O)[C@@H](CC(=O)O)NC(=O)CNC(=O)[C@H](CCCNC(=N)N)NC1=O,–,inactive
O=c1c(-c2ccc(F)cc2)nc2cncnc2n1-c1ccccc1,9.92,–
COC(=O)C1CCCCN1Cc1ccc2c(c1)CN(Cc1cc(OC)c3c(c1)OCO3)CCO2 (stereo not drawn),-25.8,–
COc1cc(-c2cccnc2)cc2c1OCCN(C(=O)Cc1csc(C)n1)C2,-11.1,–
Cc1cnc(CNc2nc(-c3cccnc3)nc3ccccc23)cn1,-10.5,–
O=C(c1cccc(F)c1)N1CCC2(CC1)CCN(c1ccccc1)CC2,-18.3,–
CS(=O)(=O)NC(=O)CCC/C=C\C[C@H]1C(=O)C[C@@H](O)[C@@H]1/C=C/[C@H](O)COc1ccccc1,25.7,–
CS(=O)(=O)N1CCC2(CC1)CN(c1ccncc1)C2,-32.4,–
c1cncc(CNc2ccnc(-c3ccc4c(c3)OCO4)n2)c1,-16.8,–
Cc1c(S(=O)(=O)O)oc2c1C(=O)C(=O)c1c-2ccc2c1CCCC2(C)C,–,44.7 µM (active)
NCCC(=O)c1ccccc1N,-11,–
O=C(OCc1ccccc1)c1ccc(O)cc1,-30.8,–
COC(=O)c1c(OCc2ccc(F)cc2)cc(=O)n2c1CCN(Cc1ccc3cccnc3c1)CC2,-20.7,–
CCC1(C2CCN(Cc3cccnc3)CC2)NC(=O)N(CC2COc3ccccc3O2)C1=O (stereo not drawn),-20.3,–
COCCNc1ncnc2ccc(-c3ccccc3CN(C)C)cc12,-5.97,–
COCCn1c(=O)c(-c2ccccc2)nc2cnc(N3CCOCC3)nc21,-0.915,–
COc1cc(=O)n2c(c1C(=O)NC(C)c1ccco1)CCN(Cc1cc(C)cc(C)c1)CC2 (stereo not drawn),8.46,–
